# Compound: C#CCNC(=O)CCSSCCC(=O)NCCc1ccc(C=O)c(C=O)c1
# Assay: lysine labeling ratio R10:1 (500 µM / 50 µM probe), SILAC-ABPP in living cells; higher = lower intrinsic lysine reactivity toward the probe, active = 2 or less
# Conditions: HeLa; probe concentrations 500 vs 50 µM
# Procedure, shortened: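 Measurements came from LC-MS/MS on a TIMS-TOF Pro of mixed SILAC light and heavy HeLa lysates after click to biotin-azide, trypsin digestion, neutravidin capture, DTT release and alkylation. Before lysis, the living cells sat in PBS at room temperature with 50 µM or 500 µM of an alkyne-tagged, disulfide-linked lysine probe, and labels were swapped forward and reverse. R per lysine is the median across both swap directions of the filtered median high-probe/low-probe MS1 peptide ratio. The cap is 20.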
# UniProt Q14980, sequence (Q14980 whole entry): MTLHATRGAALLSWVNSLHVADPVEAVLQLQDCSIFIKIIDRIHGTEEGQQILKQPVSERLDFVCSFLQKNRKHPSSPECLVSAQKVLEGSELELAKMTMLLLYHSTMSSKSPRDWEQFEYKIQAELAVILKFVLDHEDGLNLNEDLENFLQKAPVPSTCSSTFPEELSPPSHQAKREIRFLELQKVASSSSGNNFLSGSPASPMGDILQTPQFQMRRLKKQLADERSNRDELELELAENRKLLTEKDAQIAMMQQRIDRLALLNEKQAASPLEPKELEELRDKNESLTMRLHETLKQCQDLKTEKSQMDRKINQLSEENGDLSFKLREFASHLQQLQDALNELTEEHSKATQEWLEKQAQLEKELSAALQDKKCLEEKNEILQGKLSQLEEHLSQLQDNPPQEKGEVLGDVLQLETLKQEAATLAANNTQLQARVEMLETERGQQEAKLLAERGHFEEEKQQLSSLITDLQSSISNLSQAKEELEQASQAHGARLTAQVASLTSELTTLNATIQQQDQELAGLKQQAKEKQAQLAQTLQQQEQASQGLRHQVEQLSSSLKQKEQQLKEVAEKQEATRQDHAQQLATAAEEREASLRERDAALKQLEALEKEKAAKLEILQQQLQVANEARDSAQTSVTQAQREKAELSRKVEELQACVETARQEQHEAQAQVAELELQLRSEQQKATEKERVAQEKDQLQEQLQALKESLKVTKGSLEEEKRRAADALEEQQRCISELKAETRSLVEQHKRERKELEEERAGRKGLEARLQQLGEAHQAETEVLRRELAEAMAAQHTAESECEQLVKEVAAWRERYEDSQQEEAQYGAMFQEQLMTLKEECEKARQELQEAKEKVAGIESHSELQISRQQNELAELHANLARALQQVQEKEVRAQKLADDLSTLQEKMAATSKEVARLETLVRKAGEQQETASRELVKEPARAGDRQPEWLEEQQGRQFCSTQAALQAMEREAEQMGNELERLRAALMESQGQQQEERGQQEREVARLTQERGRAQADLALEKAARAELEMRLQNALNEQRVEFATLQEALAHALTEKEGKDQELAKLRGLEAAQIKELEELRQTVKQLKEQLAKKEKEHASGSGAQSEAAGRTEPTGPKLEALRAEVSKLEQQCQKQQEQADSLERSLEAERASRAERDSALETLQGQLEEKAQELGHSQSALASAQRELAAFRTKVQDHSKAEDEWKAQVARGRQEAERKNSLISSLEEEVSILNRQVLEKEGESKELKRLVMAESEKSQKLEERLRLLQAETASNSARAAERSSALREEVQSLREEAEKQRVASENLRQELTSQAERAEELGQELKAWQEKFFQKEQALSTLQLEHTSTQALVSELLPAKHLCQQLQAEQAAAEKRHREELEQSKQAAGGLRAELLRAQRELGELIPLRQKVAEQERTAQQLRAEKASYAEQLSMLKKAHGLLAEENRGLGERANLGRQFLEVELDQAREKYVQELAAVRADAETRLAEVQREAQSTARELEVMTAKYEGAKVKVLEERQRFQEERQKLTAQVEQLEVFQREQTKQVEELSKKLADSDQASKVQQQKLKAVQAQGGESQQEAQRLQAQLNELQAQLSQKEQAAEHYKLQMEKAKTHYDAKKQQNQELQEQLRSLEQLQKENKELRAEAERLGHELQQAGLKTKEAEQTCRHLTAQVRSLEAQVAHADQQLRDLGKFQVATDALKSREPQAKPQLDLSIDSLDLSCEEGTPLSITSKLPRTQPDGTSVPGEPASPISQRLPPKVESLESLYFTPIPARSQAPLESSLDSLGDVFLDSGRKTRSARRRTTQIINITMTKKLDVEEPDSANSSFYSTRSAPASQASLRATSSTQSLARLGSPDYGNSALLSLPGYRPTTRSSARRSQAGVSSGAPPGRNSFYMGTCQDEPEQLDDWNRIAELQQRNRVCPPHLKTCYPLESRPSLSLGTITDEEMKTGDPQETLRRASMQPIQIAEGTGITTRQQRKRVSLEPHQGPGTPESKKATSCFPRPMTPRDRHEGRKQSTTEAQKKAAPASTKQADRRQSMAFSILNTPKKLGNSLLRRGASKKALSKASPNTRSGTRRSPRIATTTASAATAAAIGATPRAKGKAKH
# UniProt P46940, sequence (P46940 whole entry): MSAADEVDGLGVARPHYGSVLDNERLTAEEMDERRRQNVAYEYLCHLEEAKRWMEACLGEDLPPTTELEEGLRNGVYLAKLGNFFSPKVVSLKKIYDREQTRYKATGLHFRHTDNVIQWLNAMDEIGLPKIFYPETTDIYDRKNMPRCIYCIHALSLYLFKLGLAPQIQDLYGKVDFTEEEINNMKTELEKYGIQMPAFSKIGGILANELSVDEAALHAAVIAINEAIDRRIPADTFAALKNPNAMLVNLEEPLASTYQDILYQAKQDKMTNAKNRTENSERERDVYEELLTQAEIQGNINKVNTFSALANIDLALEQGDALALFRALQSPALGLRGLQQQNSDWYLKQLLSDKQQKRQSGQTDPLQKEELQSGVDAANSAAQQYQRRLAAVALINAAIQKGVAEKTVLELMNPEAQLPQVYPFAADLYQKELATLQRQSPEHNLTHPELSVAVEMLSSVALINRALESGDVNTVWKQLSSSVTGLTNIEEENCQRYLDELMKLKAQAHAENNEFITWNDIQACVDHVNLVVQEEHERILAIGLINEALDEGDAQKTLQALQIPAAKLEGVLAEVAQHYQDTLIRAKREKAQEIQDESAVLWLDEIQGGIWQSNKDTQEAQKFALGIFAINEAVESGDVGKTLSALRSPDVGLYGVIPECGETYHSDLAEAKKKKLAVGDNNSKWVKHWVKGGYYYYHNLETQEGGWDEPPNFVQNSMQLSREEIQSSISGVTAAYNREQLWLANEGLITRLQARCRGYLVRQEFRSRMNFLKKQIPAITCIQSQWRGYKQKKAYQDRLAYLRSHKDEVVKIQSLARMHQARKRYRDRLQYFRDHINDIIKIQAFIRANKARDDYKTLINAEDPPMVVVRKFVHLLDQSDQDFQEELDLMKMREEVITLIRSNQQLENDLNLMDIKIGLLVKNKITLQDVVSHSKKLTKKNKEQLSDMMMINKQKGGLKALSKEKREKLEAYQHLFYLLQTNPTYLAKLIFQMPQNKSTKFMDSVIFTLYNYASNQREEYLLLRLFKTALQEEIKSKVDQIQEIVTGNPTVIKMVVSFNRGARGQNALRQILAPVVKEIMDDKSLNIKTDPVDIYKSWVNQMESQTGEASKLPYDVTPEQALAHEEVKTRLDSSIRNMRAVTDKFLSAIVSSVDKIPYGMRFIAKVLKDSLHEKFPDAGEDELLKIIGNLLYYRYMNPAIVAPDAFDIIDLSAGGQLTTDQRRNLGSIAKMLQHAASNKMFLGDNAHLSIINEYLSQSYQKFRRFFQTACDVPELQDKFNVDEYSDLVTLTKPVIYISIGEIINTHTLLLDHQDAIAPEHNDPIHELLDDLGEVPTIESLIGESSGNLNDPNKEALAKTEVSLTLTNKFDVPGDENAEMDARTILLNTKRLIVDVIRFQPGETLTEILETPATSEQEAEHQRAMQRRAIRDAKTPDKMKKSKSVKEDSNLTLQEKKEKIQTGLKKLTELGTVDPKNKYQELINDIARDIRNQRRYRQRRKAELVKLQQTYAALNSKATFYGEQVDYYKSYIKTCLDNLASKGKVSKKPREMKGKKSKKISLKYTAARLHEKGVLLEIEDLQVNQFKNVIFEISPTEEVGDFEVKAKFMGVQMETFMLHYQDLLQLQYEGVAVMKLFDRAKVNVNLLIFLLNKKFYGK
# UniProt P37802, sequence (P37802 whole entry): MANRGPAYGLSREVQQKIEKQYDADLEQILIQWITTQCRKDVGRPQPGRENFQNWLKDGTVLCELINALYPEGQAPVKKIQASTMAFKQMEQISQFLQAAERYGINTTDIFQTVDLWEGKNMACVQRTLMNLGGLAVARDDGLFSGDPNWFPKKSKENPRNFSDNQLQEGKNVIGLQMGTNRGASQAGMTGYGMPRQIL
# UniProt Q14974, sequence (Q14974 whole entry): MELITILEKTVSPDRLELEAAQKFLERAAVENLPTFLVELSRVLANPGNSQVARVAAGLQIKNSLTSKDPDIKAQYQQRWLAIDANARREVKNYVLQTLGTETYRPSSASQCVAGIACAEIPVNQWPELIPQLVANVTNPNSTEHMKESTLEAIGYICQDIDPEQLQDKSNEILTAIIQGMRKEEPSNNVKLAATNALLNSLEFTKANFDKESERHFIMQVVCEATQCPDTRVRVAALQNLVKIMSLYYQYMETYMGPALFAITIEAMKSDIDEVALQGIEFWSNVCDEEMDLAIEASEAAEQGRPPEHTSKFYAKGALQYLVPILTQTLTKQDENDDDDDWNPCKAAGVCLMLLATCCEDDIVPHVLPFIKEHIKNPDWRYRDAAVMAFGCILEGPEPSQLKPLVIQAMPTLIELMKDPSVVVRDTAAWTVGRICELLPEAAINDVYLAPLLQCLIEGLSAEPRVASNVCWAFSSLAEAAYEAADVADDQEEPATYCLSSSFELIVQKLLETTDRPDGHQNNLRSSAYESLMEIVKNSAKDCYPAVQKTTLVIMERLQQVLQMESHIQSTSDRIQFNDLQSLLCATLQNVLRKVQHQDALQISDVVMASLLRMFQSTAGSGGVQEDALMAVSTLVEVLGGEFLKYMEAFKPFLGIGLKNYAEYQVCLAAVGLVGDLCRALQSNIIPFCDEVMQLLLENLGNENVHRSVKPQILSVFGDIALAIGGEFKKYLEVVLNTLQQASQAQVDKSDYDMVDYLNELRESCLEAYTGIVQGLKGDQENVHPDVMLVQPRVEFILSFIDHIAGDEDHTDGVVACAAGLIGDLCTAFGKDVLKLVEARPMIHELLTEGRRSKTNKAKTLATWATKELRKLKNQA
# UniProt Q9NR28, sequence (Q9NR28 whole entry): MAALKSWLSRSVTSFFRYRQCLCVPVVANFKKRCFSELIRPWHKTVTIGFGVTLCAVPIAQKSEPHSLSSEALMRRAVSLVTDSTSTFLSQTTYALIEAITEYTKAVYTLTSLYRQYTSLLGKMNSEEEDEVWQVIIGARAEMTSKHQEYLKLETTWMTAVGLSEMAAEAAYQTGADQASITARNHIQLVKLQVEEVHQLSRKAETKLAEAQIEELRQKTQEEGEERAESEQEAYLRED
row,Target,lysine labeling ratio R10:1
1,IQGAP1 (lysine site: K368) (UniProt P46940),3.38 (inactive)
2,ACTN4 (lysine site: K592) (UniProt O43707),6.67 (inactive)
3,SPTAN1 (lysine site: K719) (UniProt Q13813),3.93 (inactive)
4,IGF1R (lysine site: K713) (UniProt P08069),2.62 (inactive)
5,TAGLN2 (lysine site: K154) (UniProt P37802),1.43 (active)
6,PA2G4 (lysine site: K238) (UniProt Q9UQ80),1.53 (active)
7,CLTC (lysine site: K1612) (UniProt Q00610),4.67 (inactive)
8,FAT4 (lysine site: K3828) (UniProt Q6V0I7),5.8 (inactive)
9,ATAD3B (lysine site: K281) (UniProt Q5T9A4),12.6 (inactive)
10,DIABLO (lysine site: K219) (UniProt Q9NR28),1.92 (active)
11,UniProt P62269 (lysine site: K137),3.21 (inactive)
12,UniProt Q16363 (lysine site: K682),1.54 (active)
13,DYNC1H1 (lysine site: K4406) (UniProt Q14204),3.65 (inactive)
14,UniProt Q8WXD0 (lysine site: K130),1.74 (active)
15,UniProt Q9H336 (lysine site: K468),1.33 (active)
16,UniProt Q15149 (lysine site: K1528),1.47 (active)
17,UniProt Q00341 (lysine site: K510),0.655 (active)
18,FLNA (lysine site: K2025) (UniProt P21333),3.25 (inactive)
19,SPTBN2 (lysine site: K1909) (UniProt O15020),1.63 (active)
20,DSG2 (lysine site: K251) (UniProt Q14126),8.19 (inactive)
21,UniProt Q9UKX5 (lysine site: K223),2.86 (inactive)
22,WNT5A (lysine site: K283) (UniProt P41221),3.04 (inactive)
23,NUMA1 (lysine site: K573) (UniProt Q14980),1.46 (active)
24,KPNB1 (lysine site: K376) (UniProt Q14974),2.54 (inactive)

# From the supplement of paper PMC11001985
